This note sets out measurements from PubChem BioAssay (EPA / NIEHS).

A short description of assay [1]: ATG_E_Box_CIS: Attagene CIS-FACTORIAL HepG2 Assay for human Enhancer Box (E-box) (AID 2282936). The settings on record: HepG2 E-box cis-reporter transcription, actives raise or lower the signal. An outline of the steps:
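HepG2 cells transiently transfected with multiplexed cis-element reporter units, dosed 24 h; reporter mRNA quantified by RT-PCR, 6-FAM labelling, HpaI digestion and capillary electrophoresis. E-box (USF1) signal fitted bidirectionally vs DMSO.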

Assay [2] can be described thus: ATG_M_61_CIS: Attagene CIS-FACTORIAL HepG2 Assay for M61 Transcription Factor (Internal Marker) (AID 2282937). The settings on record: HepG2 Attagene CIS-FACTORIAL M61 internal marker reporter; actives raise or lower the signal. A digest of the protocol: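 Human liver HepG2, transient MRTU transfection (cis promoter elements), 24 h compound. Total RNA → oligo(dT) RT → PCR → FAM label → HpaI → CE. Internal background marker; bidirectional fitting, DMSO = baseline.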

Assay [3] in a line: ATG_EGR_CIS: Attagene CIS-FACTORIAL HepG2 Assay for human Early Growth Response 1 (EGR1) (AID 2282938). The settings on record: HepG2 Attagene CIS-FACTORIAL EGR reporter mRNA; actives raise or lower the signal. A digest of the protocol: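 Transient transfection of human HepG2 with multiple cis-regulated reporter units, chemical exposure 24 h, total RNA isolated. Reverse transcription, PCR, fluorescent labelling and capillary electrophoresis quantify reporter transcripts; activity fitted bidirectionally against DMSO.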

The nature of assay [4]: ATG_M_19_CIS: Attagene CIS-FACTORIAL HepG2 Assay for M19 Transcription Factor (Internal Marker) (AID 2282939). The settings on record: HepG2 Attagene CIS-FACTORIAL M19 internal marker reporter; actives raise or lower the signal. An outline of the steps: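 Readout: fluorescent reporter-transcript fragments by capillary electrophoresis after RT-PCR. Human HepG2 liver cells carried transfected MRTU constructs reporting endogenous transcription-factor activity; exposure 24 h. Gain or loss of signal fitted relative to DMSO.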

Assay [5] in a line: ATG_ERE_CIS: Attagene CIS-FACTORIAL HepG2 Assay for Estrogen Response Element (ERE) (AID 2282940). The settings on record: HepG2 ERE cis-reporter, Attagene RNA transcript; actives raise or lower the signal. An outline of the steps: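 Readout: reporter mRNA induction by RT-PCR, FAM-labelled primer extension, HpaI digestion and capillary electrophoresis, 24 h after dosing transfected HepG2 cells. Endogenous transcription factors act on cis-element-regulated reporters. Gain or loss fitted against DMSO.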

A short description of assay [6]: ATG_Ets_CIS: Attagene CIS-FACTORIAL HepG2 Assay for human Erythroblast Transformation Specific (ETS) (AID 2282941). The settings on record: HepG2 ETS cis-reporter transcription, actives raise or lower the signal. A digest of the protocol: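 After transient cis-reporter transfection, HepG2 cells receive test chemical for 24 h. Reporter mRNA levels, measured by RT-PCR and capillary electrophoresis fluorescence, are analysed bidirectionally relative to the DMSO baseline.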

Assay [7] addresses Hepatocyte nuclear factor 3-beta (Homo sapiens) (UniProt Q9Y261). Briefly: ATG_FoxA2_CIS: Attagene CIS-FACTORIAL HepG2 Assay for human Forkhead box A2 (FOXA2) (AID 2282942). The settings on record: HepG2 cis-reporter transcription factor activity, 24 h; actives raise or lower the signal. A digest of the protocol:
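Transient MRTU transfection of HepG2 liver cells; 24 h treatment; total RNA → oligo(dT) RT → PCR → FAM primer extension → HpaI cut → CE. Bidirectional fit vs DMSO.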

Assay [8] is described as follows: ATG_FoxO_CIS: Attagene CIS-FACTORIAL HepG2 Assay for human Forkhead box O (FoxO) (AID 2282943). The settings on record: HepG2 Attagene cis-reporter, FoxO element, mRNA; actives raise or lower the signal. An outline of the steps: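 Transfected HepG2 reporter cells exposed to test chemical for 24 h; reporter RNA measured by reverse transcription, PCR and fluorescent capillary electrophoresis; curves fitted for increases and decreases against DMSO.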

Assay [9] can be described thus: ATG_GATA_CIS: Attagene CIS-FACTORIAL HepG2 Assay for human GATA Binding Protein (AID 2282944). The settings on record: HepG2 GATA cis-element reporter, Attagene multiplex mRNA; actives raise or lower the signal. An outline of the steps: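 Read-out: fluorescent reporter mRNA fragments resolved by capillary electrophoresis after RT-PCR. Human liver HepG2 cells carried transiently transfected cis-regulated reporter constructs; chemicals incubated 24 h; gain or loss of signal fitted relative to DMSO.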

The nature of assay [10]: ATG_GLI_CIS: Attagene CIS-FACTORIAL HepG2 Assay for human Zinc Finger Protein GLI1 (AID 2282945). The settings on record: HepG2, Attagene cis-factorial reporter mRNA, GLI element; actives raise or lower the signal. An outline of the steps: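 Transiently transfected HepG2 cells report endogenous transcription factor activity via cis-element-driven reporter units. After 24 h compound exposure, reporter mRNA was measured by RT-PCR with capillary electrophoresis; bidirectional fitting against DMSO baseline.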

In assay [11] the target is Bile acid receptor (Homo sapiens) (UniProt Q96RI1). Briefly: ATG_IR1_CIS: Attagene CIS-FACTORIAL HepG2 Assay for human Nuclear Receptor Subfamily 1 Group H Member 4 (NR1H4), IR1 submotif (AID 2282946). The settings on record: IR1 reporter transcription, actives raise or lower the signal. A digest of the protocol:
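HepG2 cells transiently transfected with multiple cis-promoter-driven reporter units to measure endogenous transcription factor activity; 24 h exposure. Reporter mRNA read by RT-PCR, FAM labelling, HpaI digestion and capillary electrophoresis. Bidirectional fit versus DMSO.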

Assay [12] can be described thus: ATG_GRE_CIS: Attagene CIS-FACTORIAL HepG2 Assay for human Glucocorticoid Response Elements (GRE) (AID 2282947). The settings on record: HepG2 GRE cis-reporter, Attagene multiplex mRNA; actives raise or lower the signal. A digest of the protocol:
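Transiently transfected HepG2 cells carrying GRE cis-reporter units (endogenous TF activity) dosed 24 h; reporter mRNA quantified by RT-PCR, 6-FAM labelling, HpaI digestion and capillary electrophoresis. Bidirectional fit versus DMSO baseline.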

Assay [13] in a line: ATG_ISRE_CIS: Attagene CIS-FACTORIAL HepG2 Assay for human Interferon Regulatory Factor 1 (IRF1) binding to an Interferon-Stimulated Response Element (ISRE) (AID 2282948). The settings on record: HepG2 ISRE cis-reporter (Attagene), mRNA transcription readout; actives raise or lower the signal. A digest of the protocol: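 Quantitation relies on labelled RT-PCR fragments separated by capillary electrophoresis. Human HepG2 cells bearing cis-promoter reporter constructs were treated 24 h; DMSO served as baseline for bidirectional fitting.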

The nature of assay [14]: ATG_M_32_CIS: Attagene CIS-FACTORIAL HepG2 Assay for M32 Transcription Factor (Internal Marker) (AID 2282949).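 Also: background control marker of the multiplexed CIS panel rather than a real target.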 The settings on record: HepG2 Attagene cis-factorial M32 reporter, mRNA; actives raise or lower the signal. A digest of the protocol: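 Fluorescent capillary electrophoresis peaks of HpaI-digested, FAM-labelled RT-PCR reporter products give the signal. Source: transiently transfected human liver HepG2 cells, 24 h after chemical dosing; bidirectional fitting against DMSO.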

Assay [15] is described as follows: ATG_M_06_CIS: Attagene CIS-FACTORIAL HepG2 Assay for M06 Transcription Factor (Internal Marker) (AID 2282950). The settings on record: HepG2 Attagene CIS-FACTORIAL M06 internal marker reporter; actives raise or lower the signal. A digest of the protocol: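 Terse: HepG2, transient MRTU transfection (FuGene 6), 24 h dosing; total RNA, oligo(dT) RT, PCR, FAM label, HpaI cut, capillary electrophoresis; bidirectional fit vs DMSO baseline; background-control endpoint.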

In assay [16] the target is Hypoxia-inducible factor 1-alpha (Homo sapiens) (UniProt Q16665). Briefly: ATG_HIF1a_CIS: Attagene CIS-FACTORIAL HepG2 Assay for human Hypoxia Inducible Factor 1 (HIF1A) (AID 2282951). The settings on record: HepG2 Attagene cis-factorial HIF1a reporter transcription; actives raise or lower the signal. A digest of the protocol:
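Transient MRTU transfection of human HepG2 liver cells, 24 h compound treatment, then total RNA isolation, oligo(dT) reverse transcription, PCR amplification, fluorescent labelling and capillary electrophoresis of reporter fragments. Gain or loss relative to DMSO.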

The target in assay [17] is Hepatocyte nuclear factor 6 (Homo sapiens) (UniProt Q9UBC0). Briefly: ATG_HNF6_CIS: Attagene CIS-FACTORIAL HepG2 Assay for human Hepatocyte Nuclear Factor 6 (HNF6) (AID 2282952). The settings on record: HepG2 Attagene cis-factorial HNF6 reporter transcription; actives raise or lower the signal. An outline of the steps:
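HepG2, transient MRTU transfection (cis promoters); 24 h chemical exposure; total RNA → oligo(dT) RT → PCR → 6-FAM labelling → HpaI cut → CE; bidirectional fit vs DMSO.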

Assay [18] concerns the target Heat shock factor protein 1 (Homo sapiens) (UniProt Q00613). Briefly: ATG_HSE_CIS: Attagene CIS-FACTORIAL HepG2 Assay for human Heat Shock Transcription Factor 1 (HSE) (AID 2282953). The settings on record: HepG2 HSE cis-reporter, Attagene RNA transcription; actives raise or lower the signal. An outline of the steps:
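Read-out: fluorescence of reporter-specific RT-PCR fragments separated by capillary electrophoresis. HepG2 carrying transfected cis-element reporter units; 24 h dosing; activity fitted in both directions relative to DMSO baseline.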

A short description of assay [19]: ATG_MRE_CIS: Attagene CIS-FACTORIAL HepG2 Assay for human Metal Responsive Element (MRE) (AID 2282954). The settings on record: HepG2 MRE cis-reporter transcription, Attagene multiplex; actives raise or lower the signal. An outline of the steps: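 HepG2 cells transiently transfected with cis-element-driven reporter units; mRNA measured 24 h after dosing. Reporter transcripts quantified by RT-PCR, FAM labelling, HpaI digestion and capillary electrophoresis; bidirectional fit versus DMSO.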

A short description of assay [20]: ATG_PBREM_CIS: Attagene CIS-FACTORIAL HepG2 Assay for human Phenobarbital-responsive Enhancer Module (PBREM) (AID 2282955). The settings on record: HepG2 PBREM cis-reporter, Attagene multiplexed transcription; actives raise or lower the signal. An outline of the steps: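 Endogenous transcription factors in human liver HepG2 cells drive a PBREM cis-element reporter, whose transcript level after 24 h treatment is quantified by RT-PCR with capillary electrophoresis; activity fitted in both directions against DMSO.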

Each structure is given as a SMILES string. Active and inactive are the calls of the source. The calls were made as follows: active = hit-call score of the fitted dose curve at least 0.9, where 1 is the maximum; inactive = score below 0.9.

Sequence of Heat shock factor protein 1 (Homo sapiens) (Q00613 whole entry, looked up, the tested form may be a part): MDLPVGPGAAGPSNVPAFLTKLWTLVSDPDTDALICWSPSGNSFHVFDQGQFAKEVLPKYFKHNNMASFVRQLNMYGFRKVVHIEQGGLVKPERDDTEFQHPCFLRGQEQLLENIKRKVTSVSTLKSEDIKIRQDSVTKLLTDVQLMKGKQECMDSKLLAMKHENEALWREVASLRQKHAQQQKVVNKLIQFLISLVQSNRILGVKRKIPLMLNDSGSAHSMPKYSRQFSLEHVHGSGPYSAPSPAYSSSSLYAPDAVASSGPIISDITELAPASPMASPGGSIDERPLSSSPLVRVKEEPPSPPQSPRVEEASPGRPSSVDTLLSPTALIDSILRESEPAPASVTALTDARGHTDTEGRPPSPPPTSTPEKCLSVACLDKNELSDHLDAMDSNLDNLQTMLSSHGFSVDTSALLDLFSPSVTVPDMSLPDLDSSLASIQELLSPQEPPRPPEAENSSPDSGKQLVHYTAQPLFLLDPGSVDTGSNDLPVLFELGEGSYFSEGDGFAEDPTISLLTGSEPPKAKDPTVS
Sequence of Hypoxia-inducible factor 1-alpha (Homo sapiens) (Q16665 whole entry, looked up, the tested form may be a part): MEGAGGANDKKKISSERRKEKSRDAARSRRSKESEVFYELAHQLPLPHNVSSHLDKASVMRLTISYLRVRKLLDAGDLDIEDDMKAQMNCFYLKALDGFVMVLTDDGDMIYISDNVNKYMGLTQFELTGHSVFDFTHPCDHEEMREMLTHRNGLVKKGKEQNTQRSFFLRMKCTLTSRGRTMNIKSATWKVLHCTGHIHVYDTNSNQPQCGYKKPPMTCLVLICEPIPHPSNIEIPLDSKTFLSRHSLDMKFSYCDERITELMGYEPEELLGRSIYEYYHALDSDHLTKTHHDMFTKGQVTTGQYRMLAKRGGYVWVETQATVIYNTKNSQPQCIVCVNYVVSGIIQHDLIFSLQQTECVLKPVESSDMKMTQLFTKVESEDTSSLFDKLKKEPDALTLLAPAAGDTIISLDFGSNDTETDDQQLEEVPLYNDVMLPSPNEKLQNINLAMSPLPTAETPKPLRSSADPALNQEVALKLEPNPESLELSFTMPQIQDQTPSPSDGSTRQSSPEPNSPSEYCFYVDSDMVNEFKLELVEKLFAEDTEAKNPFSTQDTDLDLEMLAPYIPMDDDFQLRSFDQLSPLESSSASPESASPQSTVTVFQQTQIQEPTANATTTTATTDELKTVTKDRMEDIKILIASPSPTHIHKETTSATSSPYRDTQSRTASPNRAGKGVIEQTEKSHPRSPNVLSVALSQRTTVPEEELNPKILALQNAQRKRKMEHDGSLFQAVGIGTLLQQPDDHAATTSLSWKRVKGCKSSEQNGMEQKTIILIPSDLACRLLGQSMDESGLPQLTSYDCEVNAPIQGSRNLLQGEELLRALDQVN
Sequence of Hepatocyte nuclear factor 3-beta (Homo sapiens) (Q9Y261 whole entry, looked up): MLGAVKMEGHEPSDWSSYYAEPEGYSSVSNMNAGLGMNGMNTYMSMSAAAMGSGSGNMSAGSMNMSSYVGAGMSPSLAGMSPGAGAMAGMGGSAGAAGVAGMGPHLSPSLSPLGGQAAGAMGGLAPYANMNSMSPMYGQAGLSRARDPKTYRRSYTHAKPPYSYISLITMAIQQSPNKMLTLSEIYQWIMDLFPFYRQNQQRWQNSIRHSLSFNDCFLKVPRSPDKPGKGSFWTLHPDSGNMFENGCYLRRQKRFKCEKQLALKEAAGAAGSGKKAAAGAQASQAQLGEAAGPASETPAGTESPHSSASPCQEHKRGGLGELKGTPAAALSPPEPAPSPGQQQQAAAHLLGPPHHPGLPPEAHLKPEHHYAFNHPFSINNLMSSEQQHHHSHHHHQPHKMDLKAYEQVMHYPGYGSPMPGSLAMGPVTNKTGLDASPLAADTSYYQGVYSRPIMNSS
Sequence of Hepatocyte nuclear factor 6 (Homo sapiens) (Q9UBC0 whole entry, looked up): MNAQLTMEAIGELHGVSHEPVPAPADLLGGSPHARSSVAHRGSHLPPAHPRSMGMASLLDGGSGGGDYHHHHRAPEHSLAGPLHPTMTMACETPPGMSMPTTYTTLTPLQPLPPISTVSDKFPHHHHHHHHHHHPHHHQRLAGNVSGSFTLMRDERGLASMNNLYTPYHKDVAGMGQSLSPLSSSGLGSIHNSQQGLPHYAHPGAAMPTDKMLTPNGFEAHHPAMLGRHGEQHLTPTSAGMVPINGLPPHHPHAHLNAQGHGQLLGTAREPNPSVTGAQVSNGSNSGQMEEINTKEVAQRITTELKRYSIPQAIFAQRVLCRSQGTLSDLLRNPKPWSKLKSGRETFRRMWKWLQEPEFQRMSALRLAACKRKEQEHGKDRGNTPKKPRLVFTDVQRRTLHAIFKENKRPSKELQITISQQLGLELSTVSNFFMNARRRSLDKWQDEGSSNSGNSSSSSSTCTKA
Sequence of Bile acid receptor (Homo sapiens) (Q96RI1 whole entry, looked up): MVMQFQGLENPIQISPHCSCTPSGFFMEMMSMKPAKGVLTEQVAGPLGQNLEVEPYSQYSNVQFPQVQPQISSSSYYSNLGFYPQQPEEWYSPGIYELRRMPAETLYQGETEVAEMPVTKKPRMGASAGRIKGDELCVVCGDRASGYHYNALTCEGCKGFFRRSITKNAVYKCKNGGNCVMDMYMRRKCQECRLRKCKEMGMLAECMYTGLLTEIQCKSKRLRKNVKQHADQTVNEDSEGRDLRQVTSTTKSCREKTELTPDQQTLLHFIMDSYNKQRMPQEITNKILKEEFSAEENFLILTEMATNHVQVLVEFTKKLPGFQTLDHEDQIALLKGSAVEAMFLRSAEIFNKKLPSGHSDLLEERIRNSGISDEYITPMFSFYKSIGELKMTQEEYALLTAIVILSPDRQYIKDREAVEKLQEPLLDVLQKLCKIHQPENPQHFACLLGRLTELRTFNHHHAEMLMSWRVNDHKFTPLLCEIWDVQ

For the molecule `CCCCC(CC)COC(=O)CCCCCCCCC(=O)OCC(CC)CCCC` (configuration not stated), the outcome in [1], in [2], in assay [3], in assay [4], in [5] and in assay [6] was inactive. Moreover, the molecule was called inactive in [7], in assay [8], in [9], in assay [10], in assay [11] and in assay [12]. Also, the call in [13], in [14], in assay [15], in [16], in [17] and in assay [18] was inactive. The molecule was classed as inactive in [19] and in [20].
For `C=CC(=C)CCC=C(C)C`, the result in assay [1], in assay [2], in assay [3], in assay [4], in assay [5] and in assay [6] was inactive. In addition, the molecule was classed as inactive in [7], in [8], in [9], in assay [10], in assay [12] and in assay [13]. For the same molecule, the call in [14], in [15], in assay [16], in assay [17], in assay [18] and in assay [19] was inactive. Moreover, in assay [20], the outcome was inactive.
For the molecule `CCOC(=O)COc1ccc2c(c1)CC(NCC(O)c1cccc(Cl)c1)CC2` (configuration not stated), the result in assay [1], in assay [2], in assay [3], in [4], in assay [5] and in [6] was inactive. The outcome in assay [7], in [8], in assay [9], in assay [10], in [13] and in assay [14] was inactive. Besides, the molecule was classed as inactive in [15], in assay [17] and in assay [19]. For the same molecule, the values for the concentration at half-maximal activity (AC50) in assay [16], in assay [18] and in assay [20] were 33 µM (active), 45.5 µM (active) and 49.3 µM (active), respectively.
